Several values for one entry are separate records, joined by “and”; a condition that tells them apart may be missing. Equal values may be shown once. Out of some 2,300 compounds screened, about 1,400 (61%) were called active. Inconclusive results (about 29%) are left out. The set was probably picked from earlier hits. This is one part of the list. Unmarked numbers belong to inactive results. The call rests on the fitted dose curve; in most records, active means well fitted inhibition curve with a large enough effect; inconclusive means small, poorly fitted or top-dose-only effect, or effect the other way; inactive means no such curve, though single readings can be large or run the other way.
On the % scale 0 is the no-effect control and ±100 the full control effect; potency means the concentration at half of the fitted maximal effect.

The assay is described as follows: Confirmation screen for delayed death inhibitors of the malarial parasite plastid, 96 hour incubation. Further: nearly all actives have a fitted effect of over 60% in size. As to conditions: P. falciparum luciferase growth in erythrocytes; series mostly up to 28.7 µM; activity change, negative = inhibition: at the top concentration. An outline of the steps:
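Two-generation (96 h, 37 C) exposure of P. falciparum carrying an integrated firefly luciferase reporter in erythrocytes, 0.1% parasitemia and 2% hematocrit final, Albumax-supplemented RPMI. Luminescence decrease measures growth inhibition.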
`CC(C)c1ccc2[nH]c(O)c(N=NC(=O)c3ccc(CSc4nncn4C)cc3)c2c1`: the Potency was 2.24 µM (active). In the case of `CC1(C)N=C(N)N=C(N)N1c1ccc(OCCCOc2ccccc2)c(Cl)c1`, the Potency is 11.2 µM (active). For the compound `COc1cccc(CN(C)CC2CCCN(CCc3ccc(Cl)cc3)C2)c1OC` (configuration not stated), the Potency is 2.82 µM (active). On to `C=CCNC(=O)c1oc2ccc(S(=O)(=O)N3CCCCC3)cc2c1C`, for which the Potency is 11.2 µM (active). On the same count and under the same terms, the same measure for `O=C(Nc1ccc(N2CCOCC2)c(Cl)c1)c1cc2ccccc2o1`: 2.82 µM (active). On the same count and under the same terms, the same measure for `Cc1cnc(CNC(=O)c2ccc3oc(Cc4ccc(Cl)cc4)nc3c2)cn1`: 12.6 µM (active).

As to `O=C1CN(c2nc(-c3cccnc3)nc3scc(-c4ccccc4)c23)CCN1`, the “activity change, negative = inhibition” value is 18.9%. For `COc1ccc(N2CCc3c(C)nc4c(OC)cc(OC)cc4c32)c(OC)c1`, the Potency was 5.01 µM (active). On the same count and under the same terms, the same measure for `CCC(C)[C@H](NC(=O)[C@H](Cc1ccccc1)n1c(=O)[nH]c2ccccc2c1=O)C(=O)NCC1CCC(C(=O)O)CC1` (some centres not stated): 11.2 µM (active); for `CC(C)N=C(NS(=O)(=O)c1ccccc1)C(Cl)(Cl)Cl`: 4.47 µM (active). As to `COc1ccc(-c2c(-c3cc(OC)cc(OC)c3)n(C)c3ccc(-c4ccc5[nH]ccc5c4)cc23)cc1`, the Potency was 6.31 µM (active). `CC[n+]1ccccc1/C=C/c1ccc(N(C)C)cc1`: the Potency was 1.58 µM (active).

Regarding `COCCn1c(SCC(=O)Nc2ccccc2F)nc2c(c1=O)SCC2`, the “activity change, negative = inhibition” value is -97.8%.

Regarding `NC(=O)C1CCN(c2nc(C3CC3)nc3c2nnn3Cc2ccccc2Cl)CC1`, the Potency was 3.16 µM (active).

As for `Cc1ccc(S(=O)(=O)C2(C(=O)N3CCCCCC3)CC2)cc1`, the “activity change, negative = inhibition” value is -5.14%. Still for that read-out and setting: the same measure for `CC1CCCCN1C(=O)COC(=O)c1cccc(NS(=O)(=O)c2ccccc2)c1` (configuration not stated): -25%. With `C/C(=N/OCO/N=C(\C)c1ccccc1)c1ccccc1`, the “activity change, negative = inhibition” value is -1.99%.

In the case of `Cc1cccc(C(=O)Nc2ccccc2SCC2CSc3nc4ccccc4c(=O)n32)c1` (configuration not stated), the Potency was 3.98 µM (active). Turning to `O=C(Nc1ccc(S(=O)(=O)NCc2ccco2)cc1)c1ccc2ccccc2n1`, the Potency was 12.6 µM (active). As for `O=C(CSc1nc2cc([N+](=O)[O-])ccc2n1-c1ccccc1)NCc1ccc2c(c1)OCO2`, the Potency is 11.2 µM (active). Same read-out and setting: the result for `CCC(=O)c1ccc(OCC(O)CNC(C)c2ccccc2)cc1` (configuration not stated) reads 11.2 µM (active); that for `CCC(=O)Nc1cccc(C(=O)/C=C/c2cc(Br)ccc2OC)c1`, 7.94 µM (active). On the same count and under the same terms, the result for `Cc1ccc(C)c(-c2cc(C(=O)Nc3nccs3)c3ccccc3n2)c1` reads 1.12 µM (active); that for `COc1ccc(Cn2c(O)c(C=Nc3ccc(O)cc3)c3ccccc3c2=O)cc1`, 7.94 µM (active).

Turning to `Cc1cc(C)c2[nH]c(C(=O)N3CCC(n4nccc4NC(=O)C4CC4)CC3)c(C)c2c1`, the Potency was 7.94 µM (active). On the same count and under the same terms, the result for `CCCCN(C)C(=O)C1CCC(CNS(=O)(=O)c2ccc3c(c2)CC(C)N3C(=O)C2CC2)CC1` (configuration not stated) reads 5.62 µM (active); that for `CCOc1ccccc1C1N=C(c2ccc(OC)cc2)CC(c2ccccc2O)N1` (configuration not stated), 12.6 µM (active); that for `CCCCN(CCCC)CCC(O)c1cc2c(Cl)cc(Cl)cc2c2cc(C(F)(F)F)ccc12` (configuration not stated), 39.8 nM (active) and 20 nM (active).

As to `COc1cc([N+](=O)[O-])c(OC)cc1SCc1n[nH]c(=S)n1-c1ccc(F)cc1`, the Potency was 15.8 µM (active).

Regarding `O=C(CCCl)Nc1nc2c(s1)CCc1ccccc1-2`, the Potency is 11.2 µM (active). On to `CCOc1ccccc1C(=O)NCC(=O)NCCc1ccc(S(N)(=O)=O)cc1`, for which the “activity change, negative = inhibition” value was 6.57%. As to `Fc1ccccc1C1c2[nH]c3ccccc3c2CCN1Cc1cccn1-c1ncccn1` (configuration not stated), the Potency is 12.6 µM (active).

Regarding `Cc1ccc2c(c1)N(CCC(=O)NCc1ccco1)C(=O)CO2`, the “activity change, negative = inhibition” value is -3.07%. With `O=S(=O)(c1ccc(OCC(O)CN2CCN(c3ccc(F)cc3)CC2)cc1)N1CCOCC1` (configuration not stated), the Potency is 12.6 µM (active). On the same count and under the same terms, the same measure for `COc1ccc(OC)c(C(=O)NC2CC(C)(C)Cc3c2cnn3-c2ccccc2)c1` (configuration not stated): 11.2 µM (active). `Cc1cc(OCC(=O)N[C@@H](CSCc2ccccc2)C(=O)O)c2c(C)c(C)c(=O)oc2c1`: the Potency is 14.1 µM (active).

Turning to `COc1ccccc1OCC(=O)Nc1cc(Cl)ccc1Oc1ccccc1`, the “activity change, negative = inhibition” value was -9.22%.

Turning to `CCOC(=O)/C=C/C(=O)Nc1ccc(S(=O)(=O)N(C)c2ccccc2)cc1`, the Potency was 10 µM (active). Take `CCC/C(C#CCCN1C(=O)c2ccccc2C1=O)=C1/c2ccccc2C(=O)N1c1ccccc1`: the Potency was 5.01 µM (active). As for `CN(Cc1nc2ccccc2c(=O)[nH]1)C(=O)c1cccc(S(=O)(=O)N2CCc3ccccc32)c1`, the Potency is 11.2 µM (active). Same read-out and setting: the same measure for `COc1ccc(-n2c(C)cc(C(=O)COC(=O)Cc3n[nH]c(=O)c4ccccc34)c2C)cc1`: 3.55 µM (active). Turning to `CCNC(=O)NC(=O)C(C)OC(=O)c1oc2ccccc2c1CSC1CCCCC1` (configuration not stated), the “activity change, negative = inhibition” value is -18.8%.

As for `O=C(COc1ccc(Cl)cc1)Nc1cc(S(=O)(=O)N2CCCCC2)ccc1N1CCCCC1`, the Potency was 5.01 µM (active). Same read-out and setting: the same measure for `COc1ccc(-c2cc(C(=O)N/N=C/c3ccc4c(c3)OCO4)c3ccccc3n2)c(OC)c1`: 11.2 µM (active). As for `CN(c1ccccc1)S(=O)(=O)c1ccc(NC(=O)c2nc(S(C)(=O)=O)ncc2Cl)cc1`, the “activity change, negative = inhibition” value is 19.4%. Take `C=C1c2c(Cl)ccc(O)c2C(O)=C2C(=O)[C@]3(O)C(O)=C(C(N)=O)C(=O)[C@@H](N(C)C)[C@@H]3[C@@H](O)C12` (some centres not stated): the Potency is 2 µM (active). Consider `COc1ccccc1OCCCOc1cccc(/C=C2\SC(=O)NC2=O)c1`, for which the Potency was 11.2 µM (active).

Take `CC(C)N1CCc2c(sc(NC(=S)NC(=O)c3ccccc3)c2C#N)C1`: the Potency was 2 µM (active). Regarding `Cc1ccc(OCCn2cc(C(=S)N3CCCC3)c3ccccc32)cc1C`, the Potency is 14.1 µM (active). Consider `CC(=O)Nc1cccc(Oc2ncnc3scc(-c4ccc(C(C)C)cc4)c23)c1`, for which the Potency is 6.31 µM (active). As for `CCCCCCCOc1ccc(C2(C)NC(=O)NC2=O)cc1` (configuration not stated), the Potency is 8.91 µM (active).

On to `CCOC(=O)C1CCCN(Cc2ccc(OCc3ccccc3)c(OC)c2)C1` (configuration not stated), for which the Potency was 10 µM (active).

As to `CC(=O)Nc1nc2ccccc2n1Cc1ccc(C)cc1`, the Potency was 5.62 µM (active). As to `CCOc1ccc(S(=O)(=O)N2CCCC(C(=O)NC3CC3)C2)cc1Cl` (configuration not stated), the Potency is 10 µM (active). The same measure, in the same setting: the result for `CC(=O)Nc1sc(C)c(C)c1C(=O)OCC(=O)N(CC(C)C)C1CCS(=O)(=O)C1` (configuration not stated) reads 12.6 µM (active); that for `CC(=O)O[C@H]1C(=O)[C@@]2(C)[C@H]([C@H](OC(=O)c3ccccc3)[C@]3(O)C[C@H](OC(=O)[C@H](O)[C@@H](NC(=O)c4ccccc4)c4ccccc4)C(C)=C1C3(C)C)[C@]1(OC(C)=O)CO[C@@H]1C[C@@H]2O`, 0.501 µM (active); that for `COc1ccc(C(=O)/C=C/c2cccnc2)c(OC)c1`, 3.55 µM (active).
